Where a name gives a salt, the structure may show the parent alone. In all, about 2,000 compounds were measured (“fractional viability relative to vehicle”: median about 0.92, lowest 2% from about 0.11 on). The sample holds the lowest values, similar compounds and a random draw of the others, so the mix is not that of the screen.
Test system: TYKNU
Experiment: fractional viability relative to vehicle; TYKNU is a high-grade serous ovarian cancer line; higher = less growth inhibition
Conditions: 72 h, genotype: OPA1 knockout (sgOPA1 #2)
In short: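 Drug treatment lasted 72 h, with cells grown at 37 °C in 5% CO2 in RPMI 1640 supplemented with 10% FBS. Beforehand, TYKNU control cells or their lentiCRISPRv2 knockout derivatives had been seeded at 500 cells per well into drug-stamped 384-well plates carrying a ~2100-compound library at 2 or 10 μM, in duplicate. Viability came from Cell Titer Glo luminescence, with averaged duplicate treatment wells normalised to duplicate control wells in the same plate position.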

Row | Structure (SMILES) | fractional viability (2uM) | fractional viability (10uM)
1 | Cc1ccc(C(=O)N(CCCN)[C@@H](c2nc3cc(Cl)ccc3c(=O)n2Cc2ccccc2)C(C)C)cc1 | 0.71 | 0.309
2 | O=C(N/N=C/c1cc(O)c(O)cc1O)c1cc2ccccc2cc1O [Dyngo-4a] | 1.04 | 1.16
3 | CC(C=CC(=O)NO)=CC(C)C(=O)c1ccc(N(C)C)cc1 (stereo not given) [Trichostatin A (TSA)] | 0.335 | 0.298
4 | COc1ccc([C@@H]2CC(=O)c3c(O)cc(O[C@@H]4O[C@H](CO)[C@@H](O)[C@H](O)[C@H]4O[C@@H]4O[C@@H](C)[C@H](O)[C@@H](O)[C@H]4O)cc3O2)cc1O [Neohesperidin] | 1.11 | 0.888
5 | Nc1cccc(S(=O)(=O)N2CCCN(S(=O)(=O)c3ccc4c(c3)OCCO4)CC2)c1 | 0.783 | 0.849
6 | CC(C)(C)NCC(O)COc1cccc2c1CCC(=O)N2 (stereo not given) [Carteolol HCl] | 0.973 | 0.93
7 | CN1CCC(COc2cnc(-c3cccc(Cn4nc(-c5cccc(C#N)c5)ccc4=O)c3)nc2)CC1 | 0.78 | 0.216
8 | C[C@H](NC(=O)/C(C#N)=C/c1cccc(Br)n1)c1ccccc1 | 0.867 | 0.0926
9 | C=CC(=O)Nc1ccc2ncnc(Nc3cccc(Br)c3)c2c1 | 0.982 | 0.588
10 | CN1CCN(c2ccc3nc(-c4c(N)c5c(F)cccc5[nH]c4=O)[nH]c3c2)CC1 [Dovitinib (TKI258) Lactate] | 0.815 | 0.0801
11 | C=CC(=O)Nc1cccc(Nc2nc(Nc3ccc(NC4CN(CCF)C4)cc3OC)ncc2C(F)(F)F)c1 | 0.897 | 0.432
12 | CC(=O)Nc1cccc2c1c(Sc1ccc(Cl)cc1)c(C)n2CC(=O)O | 0.976 | 0.913
13 | CNS(=O)(=O)Nc1nccc(Cc2c(C)c3ccc(Oc4ncccn4)cc3oc2=O)c1F | 0.508 | 0.376
14 | CC(C)(C)NS(=O)(=O)c1cncc(-c2cc(F)c3nc(N)nn3c2)c1 | 1.04 | 1.06
15 | CCCCCOc1ccc(-c2ccc(-c3ccc(C(=O)N[C@H]4C[C@@H](O)[C@@H](O)NC(=O)[C@@H]5[C@@H](O)[C@@H](C)CN5C(=O)[C@H]([C@@H](C)O)NC(=O)[C@H]([C@H](O)[C@@H](O)c5ccc(O)cc5)NC(=O)[C@@H]5C[C@@H](O)CN5C(=O)[C@H]([C@@H](C)O)NC4=O)cc3)cc2)cc1 | 1.02 | 0.857
16 | O=C(NCc1ccncc1)C12CC3CC(C1)CC(c1ccc(Cl)cc1)(C3)C2 | 1.06 | 0.861
17 | COc1cc(-c2ncn(/C=C\C(=O)OC(C)C)n2)cc(C(F)(F)F)c1 | 0.22 | 0.259
18 | COc1cc(-c2cc(-c3ccc(N4CCNCC4)cc3)cnc2C)cc(OC)c1OC | 0.878 | 0.835
19 | CC1(C)C=C(CN2C/C(=C\c3ccc(F)cc3)C(=O)/C(=C/c3ccc(F)cc3)C2)C(C)(C)N1O | 0.837 | 0.79
20 | O=C(c1ccc(OCCCc2c[nH]cn2)cc1)C1CC1 [Ciproxifan] | 1.1 | 0.986
21 | COc1ccc(CCC(=O)Nc2nc3ccc(Cl)cc3s2)cc1OC | 0.989 | 1.04
22 | COc1ccc(CCNCc2ccc(OCc3ccc(Cl)nc3)c(OC)c2)cc1OC | 1.04 | 0.914
23 | COc1ccc(-c2cnc3c(-c4cccc5ncccc45)cnn3c2)cc1 | 1.15 | 1.2
24 | COc1cccc2c1C(=O)c1c(O)c3c(c(O)c1C2=O)C[C@@](O)(C(C)=O)C[C@@H]3O[C@H]1C[C@H](N)[C@H](O)[C@H](C)O1 [Daunorubicin HCl] | 0.568 | 0.108
25 | CCN1CCN(Cc2ccc(C(=O)Nc3ccc(C)c(Oc4ccc5c(c4)CC(=O)N5)c3)cc2C(F)(F)F)CC1 | 0.782 | 0.462

Row | Structure (SMILES) | fractional viability (2uM) | fractional viability (10uM)
26 | CCCCc1oc2ccc(NS(C)(=O)=O)cc2c1C(=O)c1ccc(OCCCN(CCCC)CCCC)cc1 [Dronedarone HCl] | 0.835 | 0.106
27 | CC(C)c1nc(N(C)S(C)(=O)=O)nc(-c2ccc(F)cc2)c1/C=C/[C@@H](O)C[C@@H](O)CC(=O)O [Rosuvastatin Calcium] | 1.06 | 1.07
28 | CN(CC(=O)N(Cc1ccc(C2CCCCC2)cc1)c1ccc(C(=O)O)cc1)S(=O)(=O)c1c(F)c(F)c(F)c(F)c1F | 0.662 | 0.0586
29 | O=C(O)CCC(=O)Nc1ccc(Br)cn1 [Bikinin] | 0.818 | 0.759
30 | Nc1ncnc2c1C(=O)N(c1ccc([C@H]3CC[C@H](CC(=O)O)CC3)cc1)CCO2 | 0.723 | 0.773
31 | CC(=O)Nc1ccc(C(=O)Nc2ccccc2N)cc1 [CI994 (Tacedinaline)] | 0.755 | 0.434
32 | CC(C)NCCCn1c(Sc2cc3c(cc2I)OCO3)nc2c(N)ncnc21 | 0.428 | 0.48
33 | COc1ncc(-c2ccc3nccc(-c4ccnnc4)c3c2)cc1NS(=O)(=O)c1ccc(F)cc1F | 0.354 | 0.0636
34 | CCC[C@H](NC(=O)/C(C#N)=C/c1cccc(Br)n1)c1ccccc1 [Degrasyn (WP1130)] | 0.343 | 0.0765
35 | C=CC(=O)Nc1cccc(Nc2nc(Nc3ccc(N4CCN(C(C)=O)CC4)cc3OC)ncc2C(F)(F)F)c1 | 0.781 | 0.431
36 | Cc1cc(C)nc(SCC(=O)Nc2ncc(Cc3cccc4ccccc34)s2)n1 | 0.904 | 0.931
37 | COc1cccc2c1C(=O)c1c(O)c3c(c(O)c1C2=O)C[C@@](O)(C(=O)CO)C[C@@H]3O[C@H]1C[C@H](N)[C@H](O)[C@H](C)O1 [Doxorubicin (Adriamycin)] | 0.738 | 0.726
38 | CS(=O)(=O)N1CCN(Cc2cc3nc(-c4cccc5[nH]ncc45)nc(N4CCOCC4)c3s2)CC1 | 0.824 | 0.658
39 | COc1cc2c(cc1OC)CC(=O)N(CCCN(C)C[C@H]1Cc3cc(OC)c(OC)cc31)CC2 [Ivabradine HCl] | 1.02 | 0.967
40 | O=C(O)C(S)=Cc1c[nH]c2ccc(F)cc12 | 0.79 | 0.825
41 | Cc1cc(C(O)=C2C(=O)C(=O)N(CCCN3CCOCC3)C2c2ccncc2)ccc1OCc1ccccc1 (stereo not given) | 0.973 | 0.814
42 | O=C(/C=C/c1ccc2ccccc2n1)c1ccncc1 | 0.472 | 0.11
43 | COC(=O)N1CCN(Cc2cccc(NC(=O)Nc3ccc(C)nc3)c2F)CC1 | 1.01 | 0.982
44 | COc1cc2c(NC3CCN(CC4CCCCC4)CC3)nc(N3CCCN(C(C)C)CC3)nc2cc1OCCCN1CCCCC1 | 0.786 | 0.0322
45 | CCCCCCCc1ccc(CCc2cccc(O)c2C(=O)O)cc1 | 0.96 | 0.73
46 | CNC1CCC(N(Cc2cccc(-c3ccncc3)c2)C(=O)c2sc3ccccc3c2Cl)CC1 (stereo not given) [Smoothened Agonist (SAG) HCl] | 0.918 | 0.259
47 | CCO[C@@H]1OC(=O)C[C@@H]1NC(=O)[C@@H]1CCCN1C(=O)[C@@H](NC(=O)c1ccc(N)c(Cl)c1)C(C)(C)C | 0.969 | 0.919
48 | CNC(=O)c1cc(Oc2ccc3nc(N[C@@H]4CCCC[C@H]4O)sc3c2)ccn1 | 0.831 | 0.74
49 | COc1cc2c(Oc3ccc4[nH]c(C)cc4c3F)ncnc2cc1OCCCN1CCCC1 [Cediranib (AZD2171)] | 1.1 | 0.181
50 | O=C(Nc1ccccc1-c1cn2c(CN3CCNCC3)csc2n1)c1cnc2ccccc2n1 | 1.19 | 0.0331

Row | Structure (SMILES) | fractional viability (2uM) | fractional viability (10uM)
51 | CCOC(=O)c1ccc(NC2CCCCC2)c(N)c1 [Ferrostatin-1 (Fer-1)] | 1.03 | 0.934
52 | CC(C)(C)c1ccc(S(=O)(=O)NCc2ccc(C(=O)Nc3cccnc3)cc2)cc1 | 0.306 | 0.165
53 | CC(CNC(=O)c1cccnc1)NC(=O)c1cccnc1 (stereo not given) [Nicaraven] | 0.886 | 0.93
54 | CC(C)C[C@H](NP(=O)(O)O[C@@H]1O[C@@H](C)[C@H](O)[C@@H](O)[C@H]1O)C(=O)N[C@@H](Cc1c[nH]c2ccccc12)C(=O)O [Phosphoramidon Disodium Salt] | 0.899 | 0.879
55 | O=C(O)CCCN1CCC(O[C@@H](c2ccc(Cl)cc2)c2ccccn2)CC1 [Bepotastine Besilate] | 1.14 | 0.923
56 | COc1ccc(C2=N[C@@H](c3ccc(Cl)cc3)[C@@H](c3ccc(Cl)cc3)N2C(=O)N2CCNC(=O)C2)c(OC(C)C)c1 [Nutlin-3a] | 0.481 | 0.367
57 | CCC[C@H](Nc1nc(-c2ccc(NC(=O)NCC)c(OC)c2)ncc1C)c1cccnc1 [CYT997 (Lexibulin)] | 0.378 | 0.361
58 | Nc1cccc2c1CN(C1CCC(=O)NC1=O)C2=O (stereo not given) [Lenalidomide (CC-5013)] | 1.14 | 1.02
59 | COc1cc(OC)c(C(=O)CCCN2CCCC2)c(OC)c1 [Buflomedil HCl] | 0.851 | 0.685
60 | Cn1sc(=O)n(Cc2ccccc2)c1=O | 0.609 | 0.104
61 | CC[C@@H]([C@H](C)O)n1ncn(-c2ccc(N3CCN(c4ccc(OC[C@@H]5CO[C@@](Cn6cncn6)(c6ccc(F)cc6F)C5)cc4)CC3)cc2)c1=O [Posaconazole] | 1.18 | 0.872
62 | CN1CCN(c2ccc3nc(-c4c(N)c5c(F)cccc5[nH]c4=O)[nH]c3c2)CC1 [Dovitinib (TKI-258, CHIR-258)] | 0.815 | 0.25
63 | CCN1CCN(Cc2ccc(Nc3ncc(F)c(-c4cc(F)c5nc(C)n(C(C)C)c5c4)n3)nc2)CC1 | 0.602 | 0.0904
64 | Clc1cccc(CN=C2Nc3ccccc3NC23CCNCC3)c1 [Liproxstatin-1] | 0.816 | 0.729
65 | CNC(=O)c1ccccc1Oc1nc(Nc2cc(OC)c(OC)c(OC)c2)ncc1Br | 0.717 | 0.828
66 | Nc1cccc2c1C(=O)N(C1CCC(=O)NC1=O)C2=O (stereo not given) [Pomalidomide] | 1.18 | 1.05
67 | Cc1ccccc1CN1C2=NCCN2C(=O)C2=C1CCN(Cc1ccccc1)C2 [TIC10 Analogue] | 0.878 | 0.768
68 | COc1ccc2c(c1)CCC1C2CCC2(C)C(NCCCCCCN3C(=O)C=CC3=O)CCC12 (stereo not given) | 0.747 | 0.738
69 | CCCCCCCCCCCCc1ccc(S(=O)(=O)Nc2nncs2)cc1 | 1.06 | 1.05
70 | NS(=O)(=O)NCCNc1nonc1/C(=N/O)Nc1ccc(F)c(Br)c1 | 0.817 | 0.783
71 | O=C(NNc1nc2cc(F)ccc2n2cccc12)c1cnccn1 | 0.576 | 0.643
72 | CC(C)C[C@H](NC(=O)[C@H](CCc1ccccc1)NC(=O)CN1CCOCC1)C(=O)N[C@@H](Cc1ccccc1)C(=O)N[C@@H](CC(C)C)C(=O)[C@@]1(C)CO1 [Carfilzomib (PR-171)] | 0.0962 | 0.146
73 | CN1CCCN(C(=O)c2cccc(-c3ccc(/C=C4/C(=O)Nc5ccc(Cl)cc54)o3)c2)CC1 | 0.132 | 0.0251
74 | CCc1cccc(CC)c1NC(=O)N1Cc2[nH]nc(NC(=O)c3ccc(N4CCN(C)CC4)cc3)c2C1 | 1.02 | 0.885
75 | COc1ccc(C2=N[C@@H](c3ccc(Cl)cc3)[C@@H](c3ccc(Cl)cc3)N2C(=O)N2CCNC(=O)C2)c(OC(C)C)c1 [Nutlin-3] | 0.858 | 0.623
